Assay results reported in PubChem BioAssay (NCATS).
Results filed as inconclusive are left out. Where a call stands in place of a potency, no number is given. Calls of active or inactive are those of the source. Calls follow the shape of the dose curve; as a rule, active = well fitted cell-killing curve with a large enough effect; inconclusive = small, poorly fitted or top-dose-only effect; inactive = flat fitted curve, though single readings scatter.

test: Cell Viability - LYMP2-017 (AID 972); settings: LYMP2-017 lymphoblastoid cell viability; series mostly up to 92.2 µM; also: nearly all actives have a fitted effect of over 55% in size
From the text: NIH Chemical Genomics Center [NCGC]
NIH Molecular Libraries Screening Centers Network [MLSCN]
National Institutes of Environmental Health Sciences [NIEHS]
National Toxicology Program [NTP]
We have developed a 1536-well cell-based assay for quantitative high throughput screening (qHTS) against a number of cell lines to determine in vitro cytotoxicity of small molecules. This particular assay uses a human lymphoblastoid cell line (LYMP2-017) purchased from Coriell Institute for Medical Research.
NCGC Assay Protocol Summary:
The CellTiter-Glo luminescent cell viability assay (Promega) is a homogeneous method to measure the number of viable cells in culture. The end point readout of this assay is based on quantitation of intracellular ATP, an indicator of metabolic activity, using the luciferase reaction. Luciferase catalyzes the oxidation of beetle Luciferin to oxyluciferin and light in the presence of ATP. The luminescent signal is proportional to amount of ATP present.
Using the CellTiter-Glo luminescent cell viability assay, the amount of cellular ATP was measured in the lymphoblastoid cell line with complete culture medium following compound treatment for 24 hours. The assay was performed in opaque white Kalypsys 1536-well plates. In the screen, tetraoctylammonium bromide was used as positive control. Library compounds were measured for their ability to cause acute toxicity in the cell line, as reflected by a decrease in intracellular ATP levels, in a concentration-dependent manner. […] AC50 values were determined from concentration-response data modeled with the standard Hill equation.
qHTS protocol for CellTiter Glo lymphoblastoid cellular assay
[Step] [Parameter] [Value] [Description]
1. Reagent; 5 uL; 2500 lymphoblastoid cells/well
2. Time; 5 hr; 37 C incubation
4. Controls; 23 nL; Tetraoctylammonium bromide 6.4pM to 92 uM
5. Time; 24 hr; 37 C incubation
6. Reagent; 5 uL; CellTiter Glo reagent
7. Time; 30 min; Room Temperature
8. Detection; Luminescence; Viewlux plate reader
Keywords: cell viability, cytotoxicity, lymphoblastoid cell line, luminescence, NTPHTS, NTPHTS_NCGC, NIEHS, DSSTox, MLSMR, MLSCN, NIH Roadmap, qHTS, NCGC
Potency is read from the fitted curve at half-maximal effect.

SMILES | Potency
CC(C)Cc1nccs1 | inactive
Cc1cc(C)c(N)cc1C | inactive
Nc1cc(Cl)c([N+](=O)[O-])cc1O | inactive
COC(=O)CCC(=O)OC | inactive
C1CCCC1 | inactive
Cc1ccc(Br)cc1 | inactive
COc1ccc(N=[N+]([O-])c2ccc(OC)cc2)cc1 | inactive
CC(=O)c1cccc([N+](=O)[O-])c1 | inactive
O=Cc1c(Cl)cccc1Cl | inactive
CCC(C)=O | inactive
O=C(O)c1ccc(Cl)c(Cl)c1 | inactive
FB(F)F | inactive
O=C(O)c1ccccc1Cl | inactive
C=C(C)OC(C)=O | inactive
CC(=O)CC(C)C | inactive
C=Cc1ccccn1 | inactive
Cc1ccc(Cl)cc1N | inactive
CC(=O)Nc1ccc(C)cc1 | inactive
CCOc1ccccc1N | inactive
CC1=C(/C=C/C(C)=C/C=C/C(C)=C\C=O)C(C)(C)CCC1 | 50.1 µM (active)

SMILES | Potency
CN(C)c1cccc(O)c1 | inactive
COC(=O)c1ccccc1 | inactive
Cc1ccc2ncccc2c1 | inactive
N#CCc1ccccc1[N+](=O)[O-] | inactive
O=C(O[C@@H](C(=O)O)[C@@H](OC(=O)c1ccccc1)C(=O)O)c1ccccc1 | inactive
FC(F)(F)c1cccc(Cl)c1 | inactive
NC(=O)c1cccc([N+](=O)[O-])c1 | inactive
N#Cc1ccccc1 | inactive
C=CC(=O)NC(C)C | inactive
Nc1cc(Cl)c(N)c(Cl)c1 | inactive
Cc1nc2ccc(Cl)cc2[nH]1 | inactive
CCCCCNCCCCC | inactive
C[C@@H]1CC2(OC[C@]3(C)O[C@H]23)O[C@H]2C[C@@]3(C)[C@@H]4CC[C@H]5C(C)(C)C(O[C@@H]6OC[C@@H](O)[C@H](O)[C@H]6O)CC[C@@]56C[C@@]46CC[C@]3(C)[C@@H]12 (stereo not given in full) | inactive
ON=C1CCCCC1 | inactive
CC(CCl)OC(C)CCl (stereo not given) | inactive
CC/C=C/C#N | inactive
COc1ccc(OC)cc1 | inactive
O=[N+]([O-])c1ccc(Cl)cc1Cl | inactive
COc1ccc(N)c(C)c1 | inactive
CCOCC(=O)O | inactive
